From PubChem BioAssay (EPA / NIEHS) come the findings set out here.

Structures are written as SMILES. Calls of active or inactive are those of the source. The calls were made as follows: active = hit-call score of the fitted dose curve at least 0.9, where 1 is the maximum; inactive = score below 0.9.

Common to all, as to details: mRNA level, 48 h; actives raise or lower the signal
Read-out in assay [1]: Glutathione S-transferase M3 (GSTM3), GSTM3 (gene 2947)
Kind of assay: LTEA_HepaRG_GSTM3: Life Technologies and Expression Analysis (LTEA) Assay for Glutathione S-transferase M3 (GSTM3) using HepaRG (AID 2283501). In short, it runs like this: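 HepaRG, plated 48 h, then serum-free induction medium; test chemical 48 h, duplicate; 100 uM top, half-log x8, 0.5% DMSO. Read-out: GSTM3 mRNA (TaqMan qRT-PCR, Fluidigm array). Bidirectional fit vs DMSO.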

Read-out in assay [2]: Heat shock 70 kDa protein 1 (HSPA1A), gene 3303
Kind of assay: LTEA_HepaRG_HSPA1A: Life Technologies and Expression Analysis (LTEA) Assay for Heat shock 70 kDa protein 1 (HSPA1A) using HepaRG (AID 2283502). In short, it runs like this: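 Readout is HSPA1A transcript level by microfluidic qRT-PCR, normalized to three housekeeping genes and analysed for gain or loss of signal relative to 0.5% DMSO. Human HepaRG cultures received test chemicals for 48 h at up to 100 uM.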

Read-out in assay [3]: Hypoxia-inducible factor 1-alpha (Homo sapiens) (UniProt Q16665)
Kind of assay: LTEA_HepaRG_HIF1A: Life Technologies and Expression Analysis (LTEA) Assay for Hypoxia-inducible factor 1 (HIF1A) Trancription factor using HepaRG (AID 2283503). In short, it runs like this:
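Differentiated HepaRG cells in serum-free induction medium exposed 48 h, in duplicate, to 8-point half-log series from 100 uM in 0.5% DMSO. HIF1A mRNA measured by TaqMan qRT-PCR, normalized to ACTB/GAPDH/POLR2A, fitted bidirectionally versus DMSO.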

Read-out in assay [4]: 3-Hydroxy-3-Methylglutaryl-CoA Synthase 2 (HMGCS2), HMGCS2 (gene 3158)
Kind of assay: LTEA_HepaRG_HMGCS2: Life Technologies and Expression Analysis (LTEA) Assay for 3-Hydroxy-3-Methylglutaryl-CoA Synthase 2 (HMGCS2) using HepaRG (AID 2283504). The essentials: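 HepaRG, plated 48 h then switched to serum-free induction media; cmpd 8-pt, max 100 uM, 1/2-log, 0.5% DMSO, n=2, 48 h. HMGCS2 mRNA by Fluidigm TaqMan qRT-PCR, ACTB/GAPDH/POLR2A norm; bidirectional fit vs DMSO.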

Read-out in a further assay: HGF (gene 3082)
Kind of assay: LTEA_HepaRG_HGF: Life Technologies and Expression Analysis (LTEA) Assay for Hepatocyte Growth Facto (HGF) using HepaRG (AID 2283505). The essentials: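 Read-out is HGF transcript level by qRT-PCR, normalized to three housekeeping genes, fitted bidirectionally against 0.5% DMSO vehicle. Human HepaRG cells received test chemicals for 48 h at up to 100 uM.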

Read-out in assay [5]: Insulin Like Growth Factor 1 (IGF1), IGF1 (gene 3479)
Kind of assay: LTEA_HepaRG_IGF1: Life Technologies and Expression Analysis (LTEA) Assay for Insulin Like Growth Factor 1 (IGF1) using HepaRG (AID 2283506). The essentials: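 HepaRG, plated 48 h, then switched to serum-free induction media; test chemical 8-pt half-log from 100 uM (0.5% DMSO), duplicate, 48 h. Lysis in RLT, TaqMan qRT-PCR, norm. ACTB/GAPDH/POLR2A. Bidirectional fit vs DMSO.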

Read-out in assay [6]: Insulin-like growth factor-binding protein 1 (IGFBP1), IGFBP1 (gene 3484)
As to the kind of experiment: LTEA_HepaRG_IGFBP1: Life Technologies and Expression Analysis (LTEA) Assay for Insulin-like growth factor-binding protein 1 (IGFBP1) using HepaRG (AID 2283508). The essentials: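 Thawed HepaRG cells are plated for 48 h, switched to serum-free induction medium, then dosed in duplicate for another 48 h (100 uM top, half-log steps). Lysates in RLT go to qRT-PCR, and gain or loss of signal is fitted relative to vehicle.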

Read-out in assay [7]: Interleukin 6 Receptor (IL6R), IL6R (gene 3570)
Kind of assay: LTEA_HepaRG_IL6R: Life Technologies and Expression Analysis (LTEA) Assay for Interleukin 6 Receptor (IL6R) using HepaRG (AID 2283510). The essentials:
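Readout is IL6R transcript level by TaqMan qRT-PCR, normalized to three housekeeping genes and fitted bidirectionally against 0.5% DMSO controls. Human HepaRG cells received chemicals for 48 h in serum-free induction medium, highest concentration 100 uM.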

Read-out in assay [8]: Potassium channel subfamily K member 1 (KCNK1), KCNK1 (gene 3775)
As to the kind of experiment: LTEA_HepaRG_KCNK1: Life Technologies and Expression Analysis (LTEA) Assay for Potassium channel subfamily K member 1 (KCNK1) using HepaRG (AID 2283511). In short, it runs like this:
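Differentiated human HepaRG cells in serum-free induction medium were exposed in duplicate for 48 h to 8 half-log concentrations up to 100 uM in 0.5% DMSO. KCNK1 mRNA was measured by TaqMan qRT-PCR, normalized to ACTB, GAPDH and POLR2A, and fitted bidirectionally versus DMSO.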

Read-out in assay [9]: Keratin 19 (KRT19), KRT19 (gene 3880)
As to the kind of experiment: LTEA_HepaRG_KRT19: Life Technologies and Expression Analysis (LTEA) Assay for Keratin 19 (KRT19) using HepaRG (AID 2283512). The essentials:
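KRT19 transcript levels, measured by Fluidigm qRT-PCR against three housekeeping genes, are fitted for gain or loss of signal relative to DMSO. Human HepaRG cells receive test chemicals (top 100 uM, half-log steps, 0.5% DMSO) for 48 hours.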

Read-out in assay [10]: JUN Transcription Factor, JUN (gene 3725)
As to the kind of experiment: LTEA_HepaRG_JUN: Life Technologies and Expression Analysis (LTEA) Assay for JUN Transcription Factor using HepaRG (AID 2283513). The essentials: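 Cells plated 48 h, medium switched to serum-free induction medium, then dosed 48 h (100 uM top, half-log dilutions, 0.5% DMSO). RNA isolated; JUN measured by qRT-PCR against three housekeeping genes; gain or loss fitted relative to DMSO.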

Read-out in assay [11]: Lipase C (LIPC), LIPC (gene 3990)
Kind of assay: LTEA_HepaRG_LIPC: Life Technologies and Expression Analysis (LTEA) Assay for Lipase C (LIPC) using HepaRG (AID 2283514). The essentials:
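Differentiated human HepaRG cells in serum-free induction medium were exposed in duplicate for 48 h to eight concentrations (top 100 uM, half-log steps, 0.5% DMSO). LIPC mRNA was quantified by TaqMan qRT-PCR, normalized to ACTB, GAPDH and POLR2A, with bidirectional fitting versus DMSO.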

Read-out in assay [12]: Lipoprotein lipase (LPL), LPL (gene 4023)
Kind of assay: LTEA_HepaRG_LPL: Life Technologies and Expression Analysis (LTEA) Assay for Lipoprotein lipase (LPL) using HepaRG (AID 2283515). The essentials:
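Differentiated human HepaRG cells in serum-free induction medium were exposed in duplicate for 48 h to eight half-log concentrations (top 100 uM) in 0.5% DMSO. LPL mRNA was quantified by TaqMan qRT-PCR, normalized to ACTB, GAPDH and POLR2A.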

Read-out in assay [13]: MicroRNA 122 (MIR122), gene 406906
As to the kind of experiment: LTEA_HepaRG_MIR122: Life Technologies and Expression Analysis (LTEA) Assay for MicroRNA 122 (MIR122) using HepaRG (AID 2283516). Also: the transcript read is the microRNA miR-122. In short, it runs like this: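 HepaRG plated 48 h, switched to serum-free induction medium, then treated in duplicate for 48 h (100 uM top, half-log steps, 0.5% DMSO vehicle). RNA isolated, qRT-PCR performed, concentration-response fitted both directions relative to DMSO.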

Read-out in assay [14]: matrix metalloproteinase-10 (MMP10), MMP10 (gene 4319)
Kind of assay: LTEA_HepaRG_MMP10: Life Technologies and Expression Analysis (LTEA) Assay for matrix metalloproteinase-10 (MMP10) using HepaRG (AID 2283517). In short, it runs like this: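 HepaRG, collagen I, ~100,000 cells/well; serum-free induction medium; 48 h exposure, duplicate, 8-pt half-log to 100 uM, 0.5% DMSO. Readout: TaqMan qRT-PCR, normalized to ACTB/GAPDH/POLR2A; bidirectional fit vs DMSO.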

Read-out in another assay: MYC, MYC (gene 4609)
Kind of assay: LTEA_HepaRG_MYC: Life Technologies and Expression Analysis (LTEA) Assay for MYC using HepaRG (AID 2283518). The essentials:
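HepaRG, ~100,000 cells/well, collagen I; 48 h plating; serum-free induction medium; 48 h dosing, duplicate, 100 uM top, half-log, 0.5% DMSO; total RNA → qRT-PCR MYC; gain/loss fit vs DMSO.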

Read-out in assay [15]: Paternally Expressed 10 (PEG10), PEG10 (gene 23089)
Kind of assay: LTEA_HepaRG_PEG10: Life Technologies and Expression Analysis (LTEA) Assay for Paternally Expressed 10 (PEG10) using HepaRG (AID 2283520). The essentials: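 HepaRG, 48 h post-plating → serum-free induction medium → 48 h chemical exposure (duplicate, 8-pt, max 100 uM, half-log, 0.5% DMSO) → lysis in RLT → TaqMan qRT-PCR for PEG10, ACTB/GAPDH/POLR2A normalisation.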

Read-out in assay [16]: matrix metalloproteinase-3 (MMP3), MMP3 (gene 4314)
As to the kind of experiment: LTEA_HepaRG_MMP3: Life Technologies and Expression Analysis (LTEA) Assay for matrix metalloproteinase-3 (MMP3) using HepaRG (AID 2283519). In short, it runs like this: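 Differentiated human HepaRG cells, plated 48 h on collagen I, were exposed in duplicate for 48 h in serum-free induction medium to eight half-log concentrations up to 100 uM in 0.5% DMSO. MMP3 mRNA was quantified by TaqMan qRT-PCR, normalised to ACTB, GAPDH and POLR2A.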

Read-out in assay [17]: Interleukin 6 (IL6), IL6 (gene 3569)
Kind of assay: LTEA_HepaRG_IL6: Life Technologies and Expression Analysis (LTEA) Assay for Interleukin 6 (IL6) using HepaRG (AID 2283509). The essentials: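 Differentiated human HepaRG cells, plated 48 h then switched to serum-free induction medium, were exposed in duplicate for 48 h to eight half-log concentrations up to 100 uM in 0.5% DMSO. IL6 mRNA measured by qRT-PCR, normalized to ACTB/GAPDH/POLR2A.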

Sequence of Hypoxia-inducible factor 1-alpha (Homo sapiens) (Q16665 whole entry, looked up): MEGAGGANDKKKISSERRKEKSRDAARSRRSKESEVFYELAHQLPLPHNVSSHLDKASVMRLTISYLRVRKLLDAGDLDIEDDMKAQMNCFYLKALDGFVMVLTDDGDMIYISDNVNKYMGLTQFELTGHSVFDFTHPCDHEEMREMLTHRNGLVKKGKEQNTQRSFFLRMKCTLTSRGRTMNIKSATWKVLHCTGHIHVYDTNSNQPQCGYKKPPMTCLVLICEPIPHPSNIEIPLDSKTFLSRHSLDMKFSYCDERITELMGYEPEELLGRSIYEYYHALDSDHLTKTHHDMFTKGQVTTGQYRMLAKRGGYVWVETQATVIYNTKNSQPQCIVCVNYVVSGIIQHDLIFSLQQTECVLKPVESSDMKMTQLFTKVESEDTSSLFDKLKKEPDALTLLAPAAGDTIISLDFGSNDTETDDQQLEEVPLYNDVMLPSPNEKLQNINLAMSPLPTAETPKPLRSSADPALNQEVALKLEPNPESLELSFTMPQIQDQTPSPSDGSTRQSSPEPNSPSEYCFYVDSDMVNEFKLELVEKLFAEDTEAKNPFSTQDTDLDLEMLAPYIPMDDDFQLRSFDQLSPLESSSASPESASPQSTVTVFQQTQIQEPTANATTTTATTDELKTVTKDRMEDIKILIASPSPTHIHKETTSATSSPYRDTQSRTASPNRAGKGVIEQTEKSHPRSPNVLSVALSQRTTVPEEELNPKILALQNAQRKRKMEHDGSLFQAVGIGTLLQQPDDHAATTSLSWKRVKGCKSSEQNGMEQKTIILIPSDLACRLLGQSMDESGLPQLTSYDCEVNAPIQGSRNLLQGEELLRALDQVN

Turning to `Clc1ccc(C(c2ccc(Cl)cc2)C(Cl)Cl)cc1`, the call (in [1]; in assay [2]; in assay [3]; in [4]; in the assay with HGF (gene 3082); in assay [5]) was inactive. For the same molecule, the outcome in assay [6], in [7], in assay [8], in assay [9], in [10] and in [11] was inactive. Besides, the outcome in [12] is “inactive”; in assay [13], “inactive”; in assay [14] it was “inactive”; with MYC, MYC (gene 4609) it was “inactive”; in [15], “inactive”.

By AC50 is commonly meant the midpoint of the concentration-response curve, whichever way the signal moves. With `ClC1=C(Cl)C2(Cl)C3C(Cl)C=CC3C1(Cl)C2(Cl)Cl` (stereo unspecified), the molecule was classed as inactive (in [1]; in [4]; with HGF (gene 3082); in [6]; in assay [8]; in [9]). For the same molecule, the molecule was classed as inactive in [10], in [11], in assay [12], in assay [13], in assay [14] and in [16]. For the same molecule, in assay [15], the molecule was classed as inactive. Also, the concentration at half-maximal activity (AC50) was 24 µM (active) in assay [2]; 33.8 µM (active) in assay [3]; 5.6 µM (active) in assay [5]; 37.1 µM (active) with MYC, MYC (gene 4609).

For the molecule `c1ccc(C2CO2)cc1` (stereo unspecified), the molecule was classed as inactive (in assay [2]; in [3]; in [4]; with HGF (gene 3082); in assay [5]; in assay [6]). Moreover, the call in [8], in assay [9], in [10], in assay [11], in assay [12] and in assay [13] was inactive. In addition, the outcome in assay [14] is “inactive”; with MYC, MYC (gene 4609), “inactive”; in assay [15], “inactive”.

Take `N#CC(Br)Br`: the outcome (in [1]; in assay [2]; in assay [3]; in assay [4]; with HGF (gene 3082); in assay [5]) was inactive. Moreover, the result in [6], in assay [17], in assay [8], in [9], in [10] and in assay [11] was inactive. Also, the outcome in assay [12] is “inactive”; in assay [14] it was “inactive”; in the assay with MYC, MYC (gene 4609), “inactive”; in assay [16], “inactive”; in assay [15], “inactive”.
